Bioassay records as filed in PubChem BioAssay.
TIM10 inh: growth inhibitors of TIM10 yeast strain; S. cerevisiae TIM10 strain growth, BacTiter-Glo luminescence, 24 h; inhibition, % at 10 µM; 1.4% of 330,000 active;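 active = inhibition of 40% or more at the single tested concentration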;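 note: wild-type TIM10 isogenic control strain grown at permissive 25 °C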
tim10-1 inh: growth inhibitors of tim10-1 mutant yeast. S. cerevisiae tim10-1 ts strain growth, BacTiter-Glo, 24 h. inhibition, % at 20 µM. 2.2% of 330,000 active. AID 463190;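 active = inhibition of at least 40%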;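 note: mutant grown at 25 °C; 0% = DMSO wells with yeast and 100% = wells holding no yeast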
NLRP3 yeast inh: inhibitors of NALP3 inflammasome in yeast; inhibition, % at 10 µM; 0.39% of 330,000 active; Yeast reconstituted NLRP3/ASC/caspase-1, beta-gal luminescence, 24 h; AID 2825;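 active = inhibition of 50% or more; inactive = inhibition below 50%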;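 note: plate controls were induced DMSO wells for no effect and uninduced yeast grown without galactose for full effect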
tim23-1 inh: inhibits growth of tim23-1 mutant yeast. AID 463212. S. cerevisiae tim23-1 growth, BacTiter-Glo luminescence, 24 h. inhibition, % at 20 µM. 1.3% of 330,000 active;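 active = growth inhibition of the mutant yeast at or above 50%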;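 note: temperature-sensitive mutant grown at 25 °C; plate controls were DMSO-treated mutant yeast for no effect and medium wells lacking yeast for full effect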
CR mimetic SO: caloric restriction mimetics inhibiting age-related superoxide in yeast | S. cerevisiae aged cells, superoxide DHE fluorescence; hits give low values | superoxide response (% of plate mean), % at 10 µM | 0.18% of 330,000 active;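 active = superoxide response under a set limit, about three screen SD below normal, cut at about 65% in these data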;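 note: yeast aged for seven days with compound at 30 °C before DHE staining; 100% = average MFI of all compound-treated wells on the plate with controls excluded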
tim10-1 confirm: tim10-1 yeast growth inhibition, confirmed. shares compounds with tim10-1 inh. S. cerevisiae tim10-1 ts strain growth, BacTiter-Glo, 24 h. inhibition, % at 20 µM. 56% of 7,400 active;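 active = inhibition of yeast growth at or above a set limit in either of two repeat tests at 20 µM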;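 note: tim10-1 mutant grown at permissive 25 °C to find synthetic lethal compounds; 0% = DMSO yeast wells and 100% = medium wells without yeast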
tim10 confirm: confirmation of TIM10 yeast growth inhibitors. shares compounds with TIM10 inh. S. cerevisiae tim10 strain growth, BacTiter-Glo luminescence, 24 h. inhibition, % at 10 µM. 63% of 4,600 active. AID 463215;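 active = inhibition of yeast growth at or above a set limit in either of two replicates at 10 µM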;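 note: this counterscreen used the strain with wild-type TIM10; 0% = yeast with DMSO and 100% = medium wells lacking yeast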
* hit, by the source's call; x = no result given. The list is not random: actives were taken first. Their share in the collection is about 3.8%.

SMILES	TIM10 inh	tim10-1 inh	NLRP3 yeast inh	tim23-1 inh	CR mimetic SO	tim10-1 confirm	tim10 confirm
CC(=O)Oc1c(C)c(=O)n(C)c2ccccc12	-10	3	-18	14	105	x	x
CC(=O)Nc1ccc(NS(=O)(=O)c2cc(-c3cnc(C4CC4)o3)ccc2C)cc1	1	1	-5	-1	78	x	x
COCC1CCN(Cc2cn[nH]c2-c2ccc(OC)c(F)c2)C1 (configuration not stated)	1	17	-14	12	110	x	x
O=c1c2ccccc2nc2c3ccccc3c(NCc3cccnc3)nn12	49*	54*	13	24	81	64*	51*
Cc1ccc(Oc2nnc(-c3cccs3)c3ccccc23)cc1	-5	14	5	15	105	x	x
Cc1n[nH]c(C)c1Sc1ccccc1N=Cc1cc(Cl)cc([N+](=O)[O-])c1O	10	22	23	22	142	x	x
COc1ccccc1NC(=O)/C(C#N)=C/c1cccnc1	20	24	20	45	115	x	x
O=C1CC2(CCCC2)C(=O)N1CN1CCN(S(=O)(=O)c2ccc(Cl)c(Cl)c2)CC1	-12	-1	5	-5	87	x	x
CN(CC(=O)NCCc1ccc(S(N)(=O)=O)cc1)CC(=O)Nc1ccccc1C(F)(F)F	0	15	11	10	133	x	x
CCCCNC(=O)/C(C#N)=C/c1cccnc1	50*	44*	18	50	88	35*	39*
CC(=O)Nc1ccc(NC(=O)C2(C)CC2(Cl)Cl)cc1 (configuration not stated)	3	11	9	5	102	x	x
COc1cc(NS(=O)(=O)c2cc(C)ccc2OC)c(OC)cc1Cl	17	11	5	13	99	x	x
COc1ccc(C(=O)O/N=C(\N)Cc2ccc([N+](=O)[O-])cc2)c(OC)c1	51*	75*	-2	40	120	84*	57*
COc1cc2c(cc1NC(=S)Nc1cccc3ccccc13)oc1ccccc12	6	15	15	13	84	x	x
O=C(NC(=S)Nc1ccccc1N1CCOCC1)c1cccc([N+](=O)[O-])c1	44*	44*	16	41	105	35*	43*
COc1ccc(CN2[C@@H](CC(C)=O)c3ccc(/C=C/C(C)=O)cc3S2(=O)=O)cc1	55*	55*	10	48	101	51*	55*
COC(=O)c1nn(-c2nc(-c3cccc(OC)c3)cc(C(F)(F)F)n2)cc1[N+](=O)[O-]	1	12	5	9	103	x	x
S=C(NCCCc1ccccc1)Nc1ccc(Cl)cc1	47*	55*	27	47	83	52*	-27
Oc1c(Cl)cc(Cl)cc1CNn1cnnc1	18	9	-31	-49	98	x	x
Oc1ccccc1-c1nc(NCC2CCCO2)c2ccccc2n1 (configuration not stated)	61*	56*	17	31	101	40*	27
C=CCc1ccc(OCCOCCN(C)C)c(OC)c1	-5	5	15	11	95	x	x
COc1ccc(N2CCN(C(=O)COC(=O)CCOc3ccc(C(C)(C)C)cc3)CC2)cc1	-1	5	18	-4	108	x	x
NC(=O)C1CCCN1S(=O)(=O)c1ccc2ccccc2c1 (configuration not stated)	-3	-14	6	-8	109	x	x
CCS(=O)(=O)c1ccc2oc(Nc3cc(C)cc(C)c3)nc2c1	43*	47*	-43	43	109	37*	37*
Cn1cc(SCC(=O)NC2CCCCC2)c2ccccc21	5	5	24	5	84	x	x
SMILES	TIM10 inh	tim10-1 inh	NLRP3 yeast inh	tim23-1 inh	CR mimetic SO	tim10-1 confirm	tim10 confirm
C=CCC1(CC=C)CCCN1C(=O)CC1C(=O)NCCN1Cc1cccc(OC)c1OC (configuration not stated)	4	7	3	7	112	x	x
CN(C)Cc1ccc(CNC(=O)c2ccc(Cl)c(S(=O)(=O)NC3CC3)c2)cc1	-1	11	5	-1	110	x	x
O=C(Nc1nc2ccccc2[nH]1)c1cc(F)cc(F)c1	-7	2	35	-2	94	x	x
N#Cc1c(Sc2ncc(C(F)(F)F)cc2Cl)nsc1C/C=N\OCc1c(F)cccc1Cl	21	25	11	24	90	x	x
CCC(=O)Nc1nc(C)c(-c2csc(Nc3ccccn3)n2)s1	42*	40*	1	35	92	30	47*
CCCCNC(=S)N1CCn2cccc2C1c1ccccc1 (configuration not stated)	13	14	16	4	118	x	x
COc1cc(-c2nc(-c3cccc(C(F)(F)F)c3)no2)cc(OC)c1OC	35	41*	-8	10	105	31*	x
O=C(NC1CCCC1)C(c1ccc(Cl)cc1)N(Cc1ccc(F)cc1)C(=O)CCl (configuration not stated)	47*	49*	-3	46	116	40*	-1
Cc1ccc(-c2nn(-c3ccccc3)c3[nH]c(=O)c(CNCc4ccccc4)cc23)cc1	43*	52*	25	47	93	47*	42*
Cc1ccc(S(=O)(=O)CCC(=O)c2ccc(O)cc2O)cc1	55*	54*	-22	48	102	47*	50*
CC[n+]1c(/C=C/c2ccc(N(C)C)cc2)ccc2ccccc21	x	x	x	x	90	x	x
CCOc1ccc(C(c2c(NC(=O)c3ccccc3)sc(C)c2C)N2CCN(CCO)CC2)cc1 (configuration not stated)	25	29	-2	26	92	x	x
Cc1cc(C(=O)NNc2ccc(F)cc2F)no1	-3	10	18	-82	107	x	x
c1ccc(Nc2cccc(Nc3ccccc3)n2)cc1	60*	64*	28	39	87	57*	-10
CCN(Cc1ccncc1)C(=O)c1cc(COc2c(C)cccc2C)on1	8	-6	4	3	109	x	x
Cc1ccc(C(=O)Nc2ccc(S(=O)(=O)N3CCc4ccccc43)cc2)o1	52*	49*	-1	47	114	33*	43*
COc1ccc(C(=O)CSc2nnc(CNC(=O)c3ccccc3)n2C)cc1	-1	6	0	-1	106	x	x
CC(=O)N1N=C(c2cccc([N+](=O)[O-])c2)OC1(C)c1cccs1 (configuration not stated)	-15	25	12	36	125	x	x
S=C(NCCc1ccc(Cl)cc1)NCc1ccco1	24	34	18	-1	77	x	x
COc1c(C(=O)Nc2ccc(Br)cn2)ccc2ccccc12	11	25	28	13	88	x	x
CN(C)CCCN(C(=O)c1ccc(Br)s1)c1nc2cc3c(cc2s1)OCCO3	56*	64*	35	43	98	60*	47*
COc1cc(/C=C2\SC(=S)N(Nc3ncc(C(F)(F)F)cc3Cl)C2=O)ccc1O	51*	48*	7	39	110	28	42*
